Experimental data: the supplement of paper PMC10849652
Targets with a hit are over-represented here; the source holds about 8,800 in all. About 0.5% of all pairs of compound and target were hits. A number with no mark means an inactive call.

What was measured:
Test in all cases: log2 fold change, soluble protein after heating vs DMSO (PISA); higher = thermal stabilisation; K562 lysate, 10 uM; active = over 0.2 and 3.5 SD of the protein, either way, in both replicates (recomputed)
[1] = compound: C#Cc1cccc(Nc2ncnc3cc(OCCOC)c(OCCOC)cc23)c1 [erlotinib]
Method in brief: (§1)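 K562 pellets were dounce-homogenised in PBS pH 7.4 containing 1 mM MgCl2, and the crude extract, at 1 mg/mL protein, was exposed to 10 μM compound for 30 min. Aliquots were heated for 3 min across 48°C-58°C, pooled, brought to 0.5% NP-40 at 4°C and spun at 21,000xg for 90 min, with the supernatant taken as soluble protein. TMTpro 16plex LC-MS/MS with equalised channel sums quantified that protein. Values are log-two fold changes in thermal stability relative to solvent controls, taken from duplicates.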

[2] = compound: C/C(=N\NC(=O)C1=CC(=CC=C1)S(=O)(=O)N2CCOCC2)/C3=C(C=CC(=C3)Cl)O
Method in brief: as §1

[3] = compound: C1=CC(=CC=C1C2=NC3=C(N2)C=C(C=C3)C(=O)N)OC4=CC=C(C=C4)Cl
Method in brief: as §1

[4] = compound: C1=CC2=C(C=CC(=C2)/C=C\3/C(=O)NC(=NCC4=CC=CS4)S3)N=C1
Method in brief: as §1

[5] = compound: C1=CC2=NC=CN=C2C=C1/C=C/3\C(=O)NC(=O)S3
Method in brief: as §1

[6] = compound: C1=CC=C(C=C1)C2=NC(=C(N2)C3=CC=NC=C3)C4=CC(=C(C=C4)Cl)O
Method in brief: as §1

[7] = compound: C1=CC=C2C(=C1)C3=NNC4=CC=CC(=C43)C2=O
Method in brief: as §1

[8] = compound: C1CCN(C1)C(=O)NC2=CC=CC(=C2)NC3=NC=C(C(=N3)NCCC4=CN=CN4)Br
Method in brief: as §1

[9] = compound: C1CN(CCC1(CC2=CC=C(C=C2)Cl)N)C3=NC=NC4=C3C=CN4
Method in brief: as §1

[10] = compound: C1COCCN1CCN2C3=CC=CC=C3N=C2NC(=O)C4=CC(=CC=C4)[N+](=O)[O-] [IRAK-1-4 Inhibitor I]
Method in brief: as §1

UniProt Q16539, sequence (Q16539 whole entry, looked up): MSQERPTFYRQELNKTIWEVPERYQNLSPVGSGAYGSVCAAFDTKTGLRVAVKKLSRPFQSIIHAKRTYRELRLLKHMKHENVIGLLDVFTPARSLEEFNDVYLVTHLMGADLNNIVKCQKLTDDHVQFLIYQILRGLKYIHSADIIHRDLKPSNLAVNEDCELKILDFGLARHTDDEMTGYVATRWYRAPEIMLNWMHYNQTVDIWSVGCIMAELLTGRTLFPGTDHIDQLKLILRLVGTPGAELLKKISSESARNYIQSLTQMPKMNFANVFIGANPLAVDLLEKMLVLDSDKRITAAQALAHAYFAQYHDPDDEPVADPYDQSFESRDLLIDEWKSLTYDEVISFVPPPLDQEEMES
UniProt Q8NE86, sequence (Q8NE86 whole entry, looked up): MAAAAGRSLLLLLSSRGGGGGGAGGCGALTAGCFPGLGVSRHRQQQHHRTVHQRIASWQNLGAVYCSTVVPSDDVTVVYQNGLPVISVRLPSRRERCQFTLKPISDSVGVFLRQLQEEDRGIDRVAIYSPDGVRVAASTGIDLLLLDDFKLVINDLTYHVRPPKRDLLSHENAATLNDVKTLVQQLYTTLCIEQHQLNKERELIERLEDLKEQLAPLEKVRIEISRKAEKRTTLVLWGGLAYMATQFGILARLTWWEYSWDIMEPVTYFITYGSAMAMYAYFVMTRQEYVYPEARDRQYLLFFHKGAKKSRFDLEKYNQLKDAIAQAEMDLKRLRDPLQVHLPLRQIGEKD
UniProt P46734, sequence (P46734 whole entry, looked up): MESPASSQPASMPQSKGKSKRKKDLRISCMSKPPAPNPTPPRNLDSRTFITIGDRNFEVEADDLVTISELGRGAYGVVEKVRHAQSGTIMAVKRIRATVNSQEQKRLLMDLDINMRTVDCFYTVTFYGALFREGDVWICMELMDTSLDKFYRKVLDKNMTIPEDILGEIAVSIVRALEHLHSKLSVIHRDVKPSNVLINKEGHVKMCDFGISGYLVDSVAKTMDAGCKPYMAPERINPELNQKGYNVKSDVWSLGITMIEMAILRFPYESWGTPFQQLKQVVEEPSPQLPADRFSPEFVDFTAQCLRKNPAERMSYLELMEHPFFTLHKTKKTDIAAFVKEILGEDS
UniProt Q00013, sequence (Q00013 whole entry, looked up): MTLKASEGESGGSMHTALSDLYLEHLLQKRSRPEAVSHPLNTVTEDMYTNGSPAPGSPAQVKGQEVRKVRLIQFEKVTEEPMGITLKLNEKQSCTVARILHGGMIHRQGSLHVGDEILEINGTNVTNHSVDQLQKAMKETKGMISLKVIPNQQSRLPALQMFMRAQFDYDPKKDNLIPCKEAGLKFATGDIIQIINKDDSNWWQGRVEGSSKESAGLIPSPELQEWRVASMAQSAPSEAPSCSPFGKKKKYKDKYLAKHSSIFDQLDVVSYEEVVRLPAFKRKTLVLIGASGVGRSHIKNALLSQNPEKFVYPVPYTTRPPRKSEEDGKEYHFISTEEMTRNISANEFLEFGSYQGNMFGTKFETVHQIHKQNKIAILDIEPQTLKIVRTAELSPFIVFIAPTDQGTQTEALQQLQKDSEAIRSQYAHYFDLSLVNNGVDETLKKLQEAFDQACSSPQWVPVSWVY
UniProt Q9UBB5, sequence (Q9UBB5 whole entry, looked up): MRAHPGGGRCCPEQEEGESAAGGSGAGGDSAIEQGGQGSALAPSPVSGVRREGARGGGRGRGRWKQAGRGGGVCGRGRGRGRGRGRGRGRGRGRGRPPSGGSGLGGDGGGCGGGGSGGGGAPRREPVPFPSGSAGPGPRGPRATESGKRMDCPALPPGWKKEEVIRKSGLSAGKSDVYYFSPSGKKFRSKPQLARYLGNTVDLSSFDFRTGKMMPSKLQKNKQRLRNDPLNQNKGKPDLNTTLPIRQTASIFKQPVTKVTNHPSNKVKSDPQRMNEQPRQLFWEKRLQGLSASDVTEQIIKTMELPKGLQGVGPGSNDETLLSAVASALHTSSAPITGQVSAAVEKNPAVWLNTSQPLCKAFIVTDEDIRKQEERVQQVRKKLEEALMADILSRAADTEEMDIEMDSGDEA
UniProt O00139, sequence (O00139 whole entry, looked up): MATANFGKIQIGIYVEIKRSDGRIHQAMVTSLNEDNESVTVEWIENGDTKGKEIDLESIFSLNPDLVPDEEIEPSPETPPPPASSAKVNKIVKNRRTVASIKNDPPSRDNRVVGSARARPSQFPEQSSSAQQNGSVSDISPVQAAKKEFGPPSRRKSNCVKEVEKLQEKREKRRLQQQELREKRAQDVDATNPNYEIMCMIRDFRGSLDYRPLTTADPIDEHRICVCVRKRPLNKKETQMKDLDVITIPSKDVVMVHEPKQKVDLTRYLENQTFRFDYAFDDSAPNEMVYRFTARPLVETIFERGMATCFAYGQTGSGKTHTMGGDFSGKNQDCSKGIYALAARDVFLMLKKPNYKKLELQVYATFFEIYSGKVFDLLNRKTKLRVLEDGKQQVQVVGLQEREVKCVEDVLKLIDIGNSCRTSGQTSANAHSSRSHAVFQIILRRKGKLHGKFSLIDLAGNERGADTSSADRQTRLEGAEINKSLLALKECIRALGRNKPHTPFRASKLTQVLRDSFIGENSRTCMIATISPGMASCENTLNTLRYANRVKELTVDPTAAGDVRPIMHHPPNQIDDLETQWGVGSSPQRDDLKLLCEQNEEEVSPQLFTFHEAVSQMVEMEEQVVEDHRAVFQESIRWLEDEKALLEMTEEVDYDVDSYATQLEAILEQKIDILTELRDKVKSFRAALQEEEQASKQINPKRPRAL
UniProt A9UHW6, sequence (A9UHW6 whole entry, looked up): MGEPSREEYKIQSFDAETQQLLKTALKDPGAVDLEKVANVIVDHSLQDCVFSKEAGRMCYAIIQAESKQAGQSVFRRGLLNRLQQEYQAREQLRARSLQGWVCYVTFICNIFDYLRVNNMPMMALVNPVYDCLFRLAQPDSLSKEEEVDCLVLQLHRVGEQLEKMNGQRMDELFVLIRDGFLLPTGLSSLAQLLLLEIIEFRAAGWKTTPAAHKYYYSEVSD
UniProt Q9UBU8, sequence (Q9UBU8 whole entry, looked up): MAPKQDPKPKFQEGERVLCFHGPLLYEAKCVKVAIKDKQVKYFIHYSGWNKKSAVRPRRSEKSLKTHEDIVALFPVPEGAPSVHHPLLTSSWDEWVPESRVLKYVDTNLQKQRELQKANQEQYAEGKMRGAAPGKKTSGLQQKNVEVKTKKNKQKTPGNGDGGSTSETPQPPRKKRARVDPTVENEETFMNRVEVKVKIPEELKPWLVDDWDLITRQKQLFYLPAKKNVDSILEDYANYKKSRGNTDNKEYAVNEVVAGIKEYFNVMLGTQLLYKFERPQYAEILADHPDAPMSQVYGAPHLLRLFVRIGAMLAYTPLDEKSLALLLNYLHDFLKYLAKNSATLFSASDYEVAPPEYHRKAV
UniProt Q7Z3D4, sequence (Q7Z3D4 whole entry, looked up): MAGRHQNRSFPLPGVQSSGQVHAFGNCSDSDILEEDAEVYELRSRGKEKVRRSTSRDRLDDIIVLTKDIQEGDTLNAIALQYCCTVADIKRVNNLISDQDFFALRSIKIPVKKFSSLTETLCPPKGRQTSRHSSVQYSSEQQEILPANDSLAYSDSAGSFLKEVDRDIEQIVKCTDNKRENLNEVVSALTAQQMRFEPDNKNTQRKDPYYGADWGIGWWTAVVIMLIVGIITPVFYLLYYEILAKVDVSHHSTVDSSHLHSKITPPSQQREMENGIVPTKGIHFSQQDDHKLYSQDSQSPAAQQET
UniProt P36507, sequence (P36507 whole entry, looked up): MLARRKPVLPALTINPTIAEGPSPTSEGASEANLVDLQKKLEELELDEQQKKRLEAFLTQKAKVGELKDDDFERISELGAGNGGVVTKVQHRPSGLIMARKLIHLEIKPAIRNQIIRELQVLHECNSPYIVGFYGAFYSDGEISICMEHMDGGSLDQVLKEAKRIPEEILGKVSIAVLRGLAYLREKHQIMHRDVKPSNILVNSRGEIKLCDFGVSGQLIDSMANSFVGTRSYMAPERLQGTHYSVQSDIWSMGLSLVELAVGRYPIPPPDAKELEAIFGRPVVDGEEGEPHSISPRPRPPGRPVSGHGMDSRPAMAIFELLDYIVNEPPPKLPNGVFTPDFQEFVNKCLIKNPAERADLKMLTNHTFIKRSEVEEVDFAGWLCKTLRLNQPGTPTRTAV
UniProt Q8IWC1, sequence (Q8IWC1 whole entry, looked up): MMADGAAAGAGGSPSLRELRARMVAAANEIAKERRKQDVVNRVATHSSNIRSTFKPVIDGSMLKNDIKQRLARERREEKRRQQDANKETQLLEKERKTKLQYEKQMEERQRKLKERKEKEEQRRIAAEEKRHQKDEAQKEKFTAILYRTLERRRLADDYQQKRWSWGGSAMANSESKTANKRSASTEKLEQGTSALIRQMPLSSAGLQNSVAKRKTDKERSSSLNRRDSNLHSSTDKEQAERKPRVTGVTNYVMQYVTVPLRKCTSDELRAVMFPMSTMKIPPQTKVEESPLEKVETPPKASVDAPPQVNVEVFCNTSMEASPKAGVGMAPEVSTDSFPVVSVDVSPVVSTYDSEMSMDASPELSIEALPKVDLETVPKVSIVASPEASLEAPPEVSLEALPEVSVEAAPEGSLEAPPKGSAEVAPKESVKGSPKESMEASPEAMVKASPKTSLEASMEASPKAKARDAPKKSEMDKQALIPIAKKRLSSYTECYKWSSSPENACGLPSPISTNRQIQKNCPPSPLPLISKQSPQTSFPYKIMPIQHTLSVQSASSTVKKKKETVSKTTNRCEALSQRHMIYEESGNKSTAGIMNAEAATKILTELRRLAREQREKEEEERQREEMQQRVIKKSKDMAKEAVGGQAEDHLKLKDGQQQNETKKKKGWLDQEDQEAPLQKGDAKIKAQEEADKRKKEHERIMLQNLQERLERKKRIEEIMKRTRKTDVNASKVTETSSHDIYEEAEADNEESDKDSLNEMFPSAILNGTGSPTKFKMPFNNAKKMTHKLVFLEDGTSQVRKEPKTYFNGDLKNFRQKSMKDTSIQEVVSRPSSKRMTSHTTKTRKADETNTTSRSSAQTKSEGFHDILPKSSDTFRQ

Target	log2 fold change [1]	log2 fold change [2]	log2 fold change [3]	log2 fold change [4]	log2 fold change [5]	log2 fold change [6]	log2 fold change [7]	log2 fold change [8]	log2 fold change [9]	log2 fold change [10]
KIFC1 (UniProt Q9BW19)	0.003	0.061	0.011	-0.002	-0.048	0.011	-0.012	-0.009	0.025	-0.023
MAP2K3 isoform 3 (UniProt P46734)	0.048	0.061	0.03	-0.063	0.03	-0.037	0.119	-0.006	0.129	0.03
MCMBP isoform 2 (UniProt Q9BTE3)	0.084	0.027	0.282	-0.168	-0.156	-0.051	-0.411	0.024	0.055	-0.016
MIF4GD isoform 3 (UniProt A9UHW6)	-0.006	0.041	0.03	0.028	-0.073	0.039	-0.03	-0.052	0.051	-0.04
MAP2K5 (UniProt Q13163)	0.16	0.153	-0.024	0.142	-0.097	-0.015	0.06	-0.007	-0.024	0.144
MBD2 (UniProt Q9UBB5)	0.013	-0.933	-0.003	0.05	-0.016	0.094	0.023	-0.069	-0.011	0.016
MAST4 (UniProt O15021)	-0.019	-0.026	-0.031	0.027	-0.044	0.01	0.384 (active)	0.149	-0.011	-0.008
MAP7D3 (UniProt Q8IWC1)	0.069	0.053	0.281	0.052	-0.023	-0.025	0.044	-0.034	-0.012	-0.017
KIF22 (UniProt Q14807)	0.012	-0.074	0.076	-0.147	-0.007	-0.063	-0.123	0.026	0.05	0.06
LRRC40 (UniProt Q9H9A6)	-0.014	0.009	0.004	-0.002	-0.028	-0.015	-0.014	-0.036	-0.011	-0.017
MOCS1 isoform 8 (UniProt Q9NZB8)	-0.055	-0.002	0.074	0.058	-0.008	0.026	0	-0.056	0.183	0.02
MAP4 (UniProt E7EVA0)	0.056	0.01	0.113	0.045	-0.072	-0.004	-0.076	0.071	0.061	0.037
MACROD1 (UniProt Q9BQ69)	0.025	0.017	0.009	0.02	0.283	-0.005	-0.074	0.131	-0.002	0.081
MAP2K2 (UniProt P36507)	0.049	0.005	0.023	-0.023	-0.006	0.001	0.249	0.219	0.017	0
MFF isoform 2 (UniProt Q9GZY8)	0.006	-0.056	0.021	-0.009	-0.014	-0.035	-0.005	0.024	0.037	0.018
LUC7L (UniProt Q9NQ29)	-0.024	0.021	-0.097	0.015	-0.067	-0.023	0.01	-0.02	-0.004	-0.026
MCU (UniProt Q8NE86)	0.045	-0.028	-0.09	0.02	0.057	-0.035	0.084	0.055	0.015	0.064
LYSMD3 (UniProt Q7Z3D4)	-0.067	-0.051	0.044	0.069	0.05	0.007	-0.11	0.037	0	-0.01
MAPK1 (UniProt P28482)	-0.021	-0.017	0.001	0.001	-0.016	-0.003	0.065	0.017	0.009	-0.009
KLC1 isoform 6 (UniProt Q07866)	-0.02	-0.023	0.002	0	-0.033	0.002	-0.007	-0.027	-0.01	0.011
MPP1 (UniProt Q00013)	0.014	0.017	-0.007	-0.008	-0.025	0.014	-0.014	0.003	0.018	-0.007
KLC4 isoform 3 (UniProt Q9NSK0)	0	-0.017	0.05	0	0	0.018	-0.029	-0.056	0.007	-0.021
MORF4L1 isoform 2 (UniProt Q9UBU8)	0.028	0.06	0.046	-0.027	-0.032	-0.005	0.017	-0.04	-0.01	0.013
MAPK14 isoform 2 (UniProt Q16539)	-0.004	0.011	-0.049	0.016	0.017	0.633	-0.045	-0.02	0.059	-0.015
MICU1 isoform 3 (UniProt Q9BPX6)	0.009	0.049	-0.029	-0.017	-0.012	-0.047	0.001	0.016	0.012	0.024
MED12 isoform 2 (UniProt Q93074)	0.007	-0.037	0	0.009	0.008	0.004	-0.025	-0.013	0.011	-0.035
KIF2A isoform 4 (UniProt O00139)	-0.008	0.02	-0.014	-0.007	-0.037	0.001	-0.022	-0.02	-0.041	-0.026
LIMS1 isoform 3 (UniProt P48059)	-0.004	-0.034	0.014	0.009	-0.008	0.004	0.094	0.003	-0.017	-0.024
MRPL28 (UniProt Q13084)	-0.112	-0.085	0.027	0.011	-0.074	0.017	0.024	0.042	-0.031	-0.03
